Screening results deposited in PubChem by National Center for Advancing Translational Sciences (NCATS).
SW480 rerep: A quantitative high throughput screen for small molecules that induce DNA re-replication in SW480 colon adenocarcinoma cells; 1.8% of 340,000 active; SW480 DNA re-replication, Hoechst DNA content imaging, 48 h; Potency, µM (series often up to 46.1 µM), without a hit: top-dose re-replication activation, usual class: activators; AID 624297, 2012; note: potency is the fitted concentration of half-maximal effect; % of control where 0% means no effect; nearly all actives have a fitted effect of over 55% in size
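Quantitative HTS format with DMSO vehicle controls; 48 hr drug incubation at 37 C, then 40 min Hoechst staining and scanning imager measurement at 405 nm excitation.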
KCNH2 3.1 block: qHTS for Inhibitors of KCHN2 3.1: Mutant qHTS; Potassium voltage-gated channel subfamily H member 2, brain isoform KCNH2 3.1 (human); U2OS KCNH2 3.1, thallium flux FluxOr; active compounds read low; activity change, % (tested at about 1.8 µM); 0.95% of 340,000 active;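 active = maximum activity change below -70%; inconclusive = maximum activity change from -70% to -50%; inactive = maximum activity change above -50%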;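 note: thallium influx rate constant from kinetic fluorescence after stimulation buffer; % is set by controls: 0 for no effect and ±100 for the full control effect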
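Thallium flux read-out: FluxOr dye with Red40 quencher in HBSS/HEPES, 45 min at RT. Rate constants from kinetic reads were normalized to positive and negative DMSO controls. Cells: U2OS virally expressing the 3.1 isoform.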
KB-3-1 tox: qHTS assay for MDR1-selective chemotherapeutics: Primary screen using the parental adenocarcinoma cell KB-3-1 | KB-3-1 viability, CellTiter-Glo ATP luminescence, 72 h | Potency, µM (titrated, usually from 46.1 µM), hits mostly cytotoxic | 1.4% of 400,000 active | AID 1347075, 2019; note: potency is the fitted concentration of half-maximal effect; % is set by controls: 0 for no effect and ±100 for the full control effect; nearly all actives have a fitted effect of over 60% in size
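KB-3-1 cells, DMEM (no phenol red) + 10% FBS; compound by pin transfer, 72 h, 37 °C. Readout: CellTiter-Glo luminescence after 10 min. Data normalized, curve-fitted.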
KCNH2 WT inh: qHTS for Inhibitors of KCHN2 3.1: Wildtype qHTS | AID 720551, 2013 | U2OS, BacMam KCNH2, thallium flux FluxOr; active compounds read low | Voltage-gated inwardly rectifying potassium channel KCNH2 (Homo sapiens), Q12809 | activity change, % at 1.84 µM | 0.37% of 340,000 active;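 active = maximum activity change below -70%; inconclusive = maximum activity change between -70% and -50%; inactive = maximum activity change above -50%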; note: % is set by controls: 0 for no effect and ±100 for the full control effect
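U2OS cells were transduced with wild-type KCNH2 virus (2.03 x 10^8 / mL) for 4 h at room temperature, then cultured overnight at 37 C. Thallium flux was read with FluxOr dye. Rate constants were normalized to DMSO controls.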
KB-V1 MDR tox: qHTS assay for MDR1-selective chemotherapeutics: Primary screen using the drug-selected MDR subline cells KB-V1; Potency, µM (highest dose often 46.1 µM), hits mostly cytotoxic; 3.4% of 400,000 active; KB-V1 MDR cells viability, CellTiter-Glo, 72 h; note: potency is the fitted concentration of half-maximal effect; % is set by controls: 0 for no effect and ±100 for the full control effect; nearly all actives have a fitted effect of over 60% in size
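Cells of the MDR subline KB-V1 are plated, dosed with compound at multiple concentrations, and incubated 72 h at 37 degrees C; CellTiter-Glo is then added and luminescence read after 10 min.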
MCF10A rereplic: A quantitative high throughput screen for small molecules that induce DNA re-replication in MCF 10a normal breast cells. MCF 10A DNA re-replication, Hoechst nuclear intensity, 48 h. Potency, µM (series often up to 46.1 µM), inactives show at the top dose activity, positive = re-replication, most hits filed as activators. 2.9% of 350,000 active; note: potency is the fitted concentration of half-maximal effect; % of control where 0% means no effect; nearly all actives have a fitted effect of over 50% in size
An asterisk follows results filed as active; ! = not active in a repeat. Most compounds without a hit are left out; they make up all but 7.6% or so of the library. Unless noted, calls come from the whole dose curve; as a rule, active = well fitted curve in the direction sought with a large enough effect; inconclusive = small, poorly fitted or top-dose-only effect, or another doubt; inactive = no such curve, though single readings can be large; an effect the other way counts as inactive or inconclusive.

For COc1ccc(-c2cc(C(F)(F)F)nc(NCc3ccc(Cl)cc3)n2)cc1 the results were KB-3-1 tox inactive and KB-V1 MDR tox inactive.
Cc1ccc(S(=O)(=O)Oc2ccccc2)cc1 was read as SW480 rerep -3.6%, KCNH2 3.1 block 27.7, KB-3-1 tox inactive, KCNH2 WT inh 0.0, KB-V1 MDR tox inactive and MCF10A rereplic -1.7%.
Screening COc1ccc(/C=N\NC(=O)c2ccccc2Cl)cc1COc1c(F)c(F)c(F)c(F)c1F returned SW480 rerep inconclusive, KB-3-1 tox inconclusive, KCNH2 WT inh -15.1, KB-V1 MDR tox inactive and MCF10A rereplic 9.2µM*.
O=C(NCCCN1CCOCC1)c1ccccc1N1C(=O)[C@@H]2Cc3c([nH]c4ccccc34)C(c3ccc(F)cc3)N2C1=O (stereo partly specified) was read as SW480 rerep -2.3%, KCNH2 3.1 block -82.3*, KB-3-1 tox inactive, KCNH2 WT inh -43.1, KB-V1 MDR tox inactive and MCF10A rereplic -12.7%.
`CNC(=O)[C@@H]1C[C@H]1[C@@H](NC(=O)OCc1ccccc1)c1ccccc1` gave SW480 rerep -1.3%, KCNH2 3.1 block -4.9, KB-3-1 tox inactive, KCNH2 WT inh -4.8, KB-V1 MDR tox inactive and MCF10A rereplic -0.9%.
For CCn1c(C)nc2cc(C(=O)N/N=C/c3ccc(O)c(O)c3O)ccc21 the results were SW480 rerep -2.4%, KCNH2 3.1 block -12.4, KB-3-1 tox inactive, KCNH2 WT inh -3.8, KB-V1 MDR tox inactive and MCF10A rereplic 23.9%.
COc1cc2nc(SCc3ccc(C(F)(F)F)cc3)n(Cc3cccs3)c(=N)c2cc1OC was read as SW480 rerep -21.6%, KB-3-1 tox inactive, KCNH2 WT inh -5.0, KB-V1 MDR tox inactive and MCF10A rereplic -0.6%.
For CCOc1cc(NC(=O)c2cccs2)c(OCC)cc1NC(=O)CCC(=O)NCCN1CCOCC1 the results were SW480 rerep 2.3%, KCNH2 3.1 block -8.8, KB-3-1 tox inactive, KCNH2 WT inh inactive, KB-V1 MDR tox inactive and MCF10A rereplic inconclusive.
For O=C(CSc1nnc(-c2ccncc2)n1-c1ccccc1)Nc1ccc(F)cc1 the results were KB-3-1 tox inactive and KB-V1 MDR tox inactive.
Screening Cc1ccccc1NC(=O)COC(=O)c1ccc(S(C)(=O)=O)c([N+](=O)[O-])c1 returned SW480 rerep 7.31µM*, KCNH2 3.1 block 19.1, KB-3-1 tox 20.6µM*!, KCNH2 WT inh -0.1, KB-V1 MDR tox inactive and MCF10A rereplic inconclusive.
`C/C(CC(=O)Nc1cc(Cl)ccc1C)=N\NC(=O)C(=O)N1CCCC1` gave SW480 rerep 9.7%, KCNH2 3.1 block 5.3, KB-3-1 tox inactive, KCNH2 WT inh -1.1, KB-V1 MDR tox inconclusive and MCF10A rereplic 29.0%.
For CCOC(=O)C(=O)N(C)c1c(CC)nc2c(OCc3ccccc3OC)cccn12 the results were KB-3-1 tox inactive and KB-V1 MDR tox inactive.
For COc1cc(OC)c(C(=O)OC(C)C(=O)NCc2ccc3c(c2)OCO3)cc1OC (stereo unspecified) the results were SW480 rerep -6.1%, KCNH2 3.1 block 1.0, KB-3-1 tox inactive, KCNH2 WT inh -2.4, KB-V1 MDR tox inconclusive and MCF10A rereplic -15.0%.
For BrC(=C\c1ccccc1)/C=N/N1CCN(c2ccccn2)CC1 the results were SW480 rerep inconclusive, KCNH2 3.1 block -5.7, KB-3-1 tox inactive, KCNH2 WT inh -3.3, KB-V1 MDR tox inconclusive and MCF10A rereplic 20.6µM*.
